The text below walks through data of PubChem BioAssay (NCI).

SMILES strings stand for the structures. About 83,000 compounds went through this panel and 20% of them were active in at least one assay; those are over-represented in the sample as a whole.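 The test compound was applied at a single concentration to cells in 96-well plates for 48 hours, and percent growth was recorded.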 A number with no mark means an inactive call. Activity calls are given as the source filed them. Rule for the calls: active = growth percent below 10; inactive = the rest.

The subject of the assay is PC-3 prostate. In words: NCI-60 one-dose screen, 48 h (100 = growth as untreated, 0 = no growth, -100 = all killed). The settings on record: 10 µM unless noted.
`ClCCN(CCCl)C(c1ccccc1)c1ccc(Cl)cc1` (stereo unspecified): the growth is 52%.

For the molecule `CCCCn1cc(C(=O)/C(C#N)=C/c2cc3ccccc3nc2Cl)c2cc(OC)ccc21`, the growth was 87.7%.

For the molecule `CCCCNCCc1ccccn1`, the growth was 96%. `CC(=O)C1C(=O)N(C)C(=O)N(C)C1=O`: the growth was 94.9%. As to `CC1(C)N=C(N)N=C(N)N1c1cccc(C(=O)Nc2cccc(S(=O)(=O)F)c2)c1`, the growth is 97.1%. With `C[C@]12CC[C@@H]3C4=C(CC[C@H]3[C@@H]1CC[C@@H]2O)CC(=O)CC4` the figure was 103%. With `Oc1ccccc1OB(Oc1ccccc1O)N(CCCl)CCCl` the figure was 82.8%; with `NC(Cc1ccc2c(c1)OCO2)c1ccc2c(c1)OCO2` (stereo unspecified), 93.4%; with `COc1ccc(-c2ccc(OC)c(OC)c2OC)cc1`, 18.3%. As to `CC1(C)N=C(N)N=C(N)N1c1ccc(CCCCc2ccc(S(=O)(=O)F)cc2)c(Cl)c1`, the growth is 7.48% (active). On to `COc1ccc(C2=NN(c3ccccc3)C(c3sc(N(CCCl)CCCl)nc3Cl)C2)cc1` (stereo unspecified), for which the growth was 69.5%.

For the molecule `N#CC1c2ccccc2C=CN1C(=O)c1ccc(N(CCCl)CCCl)cc1` (stereo unspecified), the growth was 81.1%. For the molecule `CSc1ccccc1NP1(=O)OCC(C)([N+](=O)[O-])CO1` (stereo unspecified), the growth was 98%. Consider `Cc1ccc(N)cc1[As]=[As]c1cc(N)ccc1C` (stereo unspecified), for which the growth is -89.9% (active). As for `C/C(=N/OC(=O)N(C)C)c1cc(Cl)ccc1Cl`, the growth was 106%. For the molecule `CCC(C)[C@H]1O[C@]2(C=C[C@@H]1C)C[C@@H]1C[C@@H](C/C=C(\C)[C@@H](OC3C[C@H](OC)C(O[C@H]4C[C@H](OC)[C@@H](O)[C@H](C)O4)[C@H](C)O3)[C@@H](C)/C=C/C=C3\CO[C@@H]4[C@H](O)C(C)=C[C@@H](C(=O)O1)[C@]34O)O2` (stereo partly specified), the growth was -5.32% (active).
